An excerpt weighted towards active compounds, which were near 5.7% of everything screened.
DAX1 inh-1 = DAX1 (NR0B1) inhibitors on StAR promoter, primary screen, cell-based, luminescence, SF-1 (NR5A1), full-length DAX-1. hit rate 1.1% among 370,000. HEK293T StAR-luciferase reporter, SF-1/DAX-1 repression relief. AID 652010, 2013. inhibition, % at 6.8 µM;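 active = inhibition above the mean over all tested compounds plus 3 SD, cut at about 3.6% in these data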;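 also: 0% = DAX-1 cells with DMSO and 100% = cells lacking DAX-1 with DMSO; higher inhibition means more luminescence from relief of DAX-1 repression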
DAX1 inh-2 = DAX1 (NR0B1) inhibitors, primary screen, cell-based, HEK293, Gal4-DAX1, luciferase luminescence; HEK293 Gal4-DAX1 luciferase reporter; inhibition, % at 6.75 µM; Nuclear receptor subfamily 0 group B member 1 (Homo sapiens), P51843; hit rate 0.99% among 340,000;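 active = inhibition above the mean over all tested compounds plus 3 SD, cut at about 4.2% in these data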;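 also: 0% = DAX1-transfected cells with DMSO and 100% = empty-vector control cells with DMSO; inhibition shows as a rise in luminescence from relieved DAX1 repression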
Target sequence (P51843 207-470 limits assumed): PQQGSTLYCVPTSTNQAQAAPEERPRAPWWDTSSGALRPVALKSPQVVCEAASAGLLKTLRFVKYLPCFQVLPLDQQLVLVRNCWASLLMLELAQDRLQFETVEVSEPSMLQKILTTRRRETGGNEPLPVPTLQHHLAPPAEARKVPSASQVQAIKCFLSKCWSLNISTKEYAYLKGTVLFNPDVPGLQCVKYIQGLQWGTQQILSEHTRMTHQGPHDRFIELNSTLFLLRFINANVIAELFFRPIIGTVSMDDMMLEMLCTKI
hcDAF-12 act = H. contortus DAF-12 nuclear receptor activators, primary screen, cell-based, luminescence, HEK293, lit1-tk-luc reporter; HEK293 hcDAF-12 lit1-tk-luc reporter; 0% DMSO, 100% Δ7-dafachronic acid; activation, % at 6.8 µM; hit rate 1.4% among 370,000; AID 652067, 2013;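 active = activation above the mean of all tested compounds plus 3 SD, cut at about 5.5% in these data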;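 also: 100% = response to 3 µM Δ7-dafachronic acid high control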
AHR act = AHR activators, primary screen, cell-based, luminescence, luciferase reporter, human; hit rate 2.5% among 320,000; Aryl hydrocarbon receptor (Homo sapiens), P35869; AHR-responsive luciferase reporter cells; activation, % at 5 µM; in the data active = activation above about 47%;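 also: 0% = vehicle wells and 100% = reference agonist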
ssDAF-12 act = S. stercoralis DAF-12 nuclear receptor activators, primary screen, cell-based, luminescence, HEK293, GRIP1 co-expression, lit1-tk-luc. hit rate 1% among 370,000. Nuclear hormone receptor DAF-12 (Strongyloides stercoralis). HEK293 ssDAF-12/GRIP1 lit1-tk-luc reporter; % of 3 µM dafachronic acid response. activation, % at 6.8 µM;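 active = activation above the mean over all tested compounds plus 3 SD, cut at about 0.9% in these data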;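 also: 0% = DMSO-only wells and 100% = 3 µM delta7-dafachronic acid wells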
hgDAF12 agonist = H. glycines DAF-12 receptor agonists, primary screen, cell-based, luminescence, HEK293, GAL4 fusion, UAS-luciferase; activation, % at 6.8 µM; HEK293 GAL4-hgDAF12 UAS-luciferase reporter, agonist luminescence; normalized to butyrate control; Nuclear hormone receptor DAF-12 (Heterodera glycines), GAL4 fusion; hit rate 1.8% among 370,000;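 active = activation above a cutoff set at the mean of all screened compounds plus 3 SD, cut at about 10% in these data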;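 also: 0% = DMSO wells and 100% = sodium butyrate wells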
Starred values were filed as active, the others as inactive; . = no result shown.

SMILES	DAX1 inh-1	DAX1 inh-2	hcDAF-12 act	AHR act	ssDAF-12 act	hgDAF12 agonist
CCc1ccc(O)c(-c2cc(C(=O)Nc3cccnc3)[nH]n2)c1	3.8*	1	1	8	0	12*
CCOC(=O)CN1C=C(c2ccc3ccccc3n2)C(C[N+](=O)[O-])c2ccccc21 (centres undefined)	.	0	.	67*	.	.
CC(C)NC(=O)CC(=O)N/N=C/c1ccc(Br)cc1	0	-1	1	53*	-1	-1
Cc1ccc(NC(=O)c2ccccc2F)c(NC(=O)c2ccccc2F)c1	0	7.6*	5	73*	0	3
O=C(Nc1ccc2c(c1)C(=O)OC2)c1ccc(Cl)cc1Cl	0	-1	5.6*	1	-1	1
N=C1/C(=C\c2ccc(-c3cccc(Cl)c3)o2)C(=O)N=C2SC=C(c3ccccc3)N12	0	-1	5	49*	0	1
Cc1nn(-c2ccccn2)c(N)c1N=O	0	1	-1	7	-1	0
CC(/C=C/c1ccccc1F)=N\NC(=O)c1cccc(F)c1	3	2	0	3	-1	12*
COc1ccc(S(=O)(=O)NN(C)c2ncc(C(F)(F)F)cc2Cl)cc1	0	-1	-3	-1	-1	1
CC(=O)N1N=C(c2ccc(C)cc2)OC1c1ccc(C(C)C)cc1 (centres undefined)	1	4.5*	1	11	-1	4
CC(C)N(c1ccccc1)c1ccc(NC(=O)CCl)cc1	-4	-3	-3	2	-2	-4
CCOC(=O)Cc1nnc(NC(=O)CSc2ccccc2)s1	0	0	0	12	-1	-2
Cc1cccc(OCC(=O)Nc2cc(NC(=O)COc3cccc(C)c3C)cc(C(=O)O)c2)c1C	0	0	1	0	-1	-1
Cc1nn(-c2cc(C(F)(F)F)ccc2Cl)c2nc(C(F)(F)F)[nH]c(=O)c12	0	0	-2	3	-1	1
CCOc1ncccc1C(=O)NCCCSc1ccccc1	0	0	-3	-1	-1	-1
COc1cccc(NC(=O)c2cccc(OC)c2OC)c1	2	1	0	34	0	12*
CC(C)=CCC[C@H](C)C[C@@H]1CC2=C(C(=O)OC(C)(C)O2)[C@H](c2ccc(F)cc2)O1	-1	.	3	.	-1	1
CC(=O)c1cccc(NC(=O)Nc2cccnc2)c1	-1	0	-3	65*	-1	3
CCOCCCNC(=O)C(Cc1ccccc1)NS(=O)(=O)c1cccc2nsnc12 (centres undefined)	0	4.5*	-1	4	-1	0
C=CCOc1ccc(C(=O)NC2CCCCC2)cc1	1	1	4	23	-1	10*
CC(C)(C)Nc1nc(Cl)nc(NCCN2CCOCC2)n1	0	5.4*	0	7	-1	0
COc1cc2ccc(-c3ccc4ccccc4n3)cc2cc1OC	1	2	1	.	-1	6
NC(=O)c1ccccc1OCC(=O)Nc1ccc2c(c1)OCCO2	4.5*	1	5	.	0	8
COC(=O)c1scc(C)c1NC(=O)c1ccc(Cl)cc1	.	-1	.	2	.	.
COC(=O)NNC(=O)c1ccccc1OC	1	1	6.2*	15	-1	-1
SMILES	DAX1 inh-1	DAX1 inh-2	hcDAF-12 act	AHR act	ssDAF-12 act	hgDAF12 agonist
COc1ccc(CC2(CO)CCN(S(=O)(=O)N(C)C)CC2)cc1	0	1	0	-1	-1	0
COc1ccc(-c2cn3ccccc3n2)cc1[N+](=O)[O-]	0	2	2	2	-1	11*
CC1CN(S(=O)(=O)c2cccc(C(=O)OCC(=O)c3cccs3)c2)CC(C)O1 (centres undefined)	0	-1	-1	1	-2	1
Cn1c(NCCOc2ccccc2)nc2cc(-c3ccc(F)cc3)sc2c1=O	1	.	-1	.	-2	-1
CC(=O)N1CCc2cc(S(=O)(=O)N3CCOCC3)ccc21	0	4.6*	-1	0	-1	0
COc1ccccc1-c1sc2cc3c(cc2c1C#CCO)OCO3	1	1	1	67*	-1	0
O=c1cc(-c2cccc(Br)c2)oc2cccc(O)c12	0	0	5.8*	49*	0	0
C(=N\Nc1nc2ccccc2[nH]1)/c1ccc2ncccc2c1	0	-3	-5	6	-2	-10
O=C(OCC(O)CN1CCCCC1)C12CC3CC(CC(C3)C1)C2 (centres undefined)	1	0	-1	-1	-1	2
Cc1[nH]c2ccccc2c1C(=O)CCl	-1	-1	-1	.	-1	-4
O=C(Nc1cccn(Cc2c(Cl)cccc2Cl)c1=O)c1c(Cl)cccc1Cl	-1	-2	0	2	-2	-2
Cc1cc(=O)[nH]c(N/N=C/CCc2ccccc2)n1	-1	-1	-2	19	-2	-2
COc1cc(C2NC(=S)NC(C)=C2C(=O)Nc2ccc(C)cc2)ccc1O (centres undefined)	2	2	3	6	0	11*
COc1ccc(NC(=O)c2sc(SCc3ccccc3)nc2N)cc1	0	0	-1	48*	-1	0
CSc1ncc(CN2CCC(C(=O)Nc3cccc(-c4cscn4)c3)CC2)cn1	-2	0	-2	19	-1	-2
COC(=O)c1c(NC(=O)c2cccc(N3C(=O)CCC3=O)c2)sc2c1CCN(C(C)=O)C2	-6	0	1	6	-1	-1
Cc1occc1-c1nc(-c2ccccn2)no1	3	-1	6.0*	6	1	11*
O=C(NCC(c1ccco1)N1CCCC1)c1ccccc1Sc1ccc(C(F)(F)F)cc1[N+](=O)[O-] (centres undefined)	0	0	2	15	1.1*	2
COc1cc(C2NC(=O)CCC2[N+](=O)[O-])c(OC)cc1Br (centres undefined)	1	0	0	0	0.9*	-3
CS(=O)(=O)Nc1ccc(C(=O)NCCSCc2ccccc2)cc1	1	5.4*	-1	-1	-2	-1
Cc1ccc(Cn2nc(C)c(C(=O)N3CCN(S(=O)(=O)/C=C/c4ccccc4)CC3)c2C)cc1	-4	-1	-2	0	-1	-4
CC1CCN(C(=O)COc2ccc3ccccc3c2Br)CC1	4.2*	1	0	8	0	1
